# From ChEMBL document CHEMBL1961873, “Compounds: GSK PKIS; Assays: Nanosyn kinase panel” (2012)
# Tests used:
# [1] = biological target: Dual specificity protein kinase CLK3 (Homo sapiens) (UniProt P49761); settings: at 1 µM;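 note: each value is the mean inhibition of CLK3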
# [2] = biological target: Dual specificity tyrosine-phosphorylation-regulated kinase 1A (Homo sapiens) (UniProt Q13627); settings: at 0.1 µM
# [3] = biological target: Dual specificity tyrosine-phosphorylation-regulated kinase 1A (Homo sapiens) (UniProt Q13627); settings: at 1 µM
# [4] = biological target: Dual specificity tyrosine-phosphorylation-regulated kinase 1B (Homo sapiens) (UniProt Q9Y463); settings: at 0.1 µM
# Chain of Dual specificity tyrosine-phosphorylation-regulated kinase 1B (Homo sapiens) (Q9Y463 whole entry, looked up): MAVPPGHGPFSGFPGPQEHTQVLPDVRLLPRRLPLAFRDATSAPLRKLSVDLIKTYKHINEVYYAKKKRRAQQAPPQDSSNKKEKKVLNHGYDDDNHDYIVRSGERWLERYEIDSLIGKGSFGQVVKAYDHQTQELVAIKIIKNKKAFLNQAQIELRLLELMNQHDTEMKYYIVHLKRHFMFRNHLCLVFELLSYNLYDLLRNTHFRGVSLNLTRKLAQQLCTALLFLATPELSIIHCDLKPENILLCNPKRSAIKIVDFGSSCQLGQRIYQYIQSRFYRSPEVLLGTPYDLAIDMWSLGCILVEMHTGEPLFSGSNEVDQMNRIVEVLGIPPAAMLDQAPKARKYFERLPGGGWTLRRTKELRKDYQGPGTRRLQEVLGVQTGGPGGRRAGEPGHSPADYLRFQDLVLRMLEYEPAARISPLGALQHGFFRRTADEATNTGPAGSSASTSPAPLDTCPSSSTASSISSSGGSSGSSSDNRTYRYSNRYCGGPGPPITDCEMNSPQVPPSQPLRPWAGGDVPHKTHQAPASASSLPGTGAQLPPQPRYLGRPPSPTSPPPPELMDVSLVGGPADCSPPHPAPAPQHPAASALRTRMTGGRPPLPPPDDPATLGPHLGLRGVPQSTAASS
# [5] = biological target: Dual specificity tyrosine-phosphorylation-regulated kinase 1B (Homo sapiens) (UniProt Q9Y463); settings: at 1 µM
# [6] = biological target: T1, Dual specificity tyrosine-phosphorylation-regulated kinase 2 (Homo sapiens) (UniProt Q92630); settings: at 0.1 µM
# T1 sequence (whole entry): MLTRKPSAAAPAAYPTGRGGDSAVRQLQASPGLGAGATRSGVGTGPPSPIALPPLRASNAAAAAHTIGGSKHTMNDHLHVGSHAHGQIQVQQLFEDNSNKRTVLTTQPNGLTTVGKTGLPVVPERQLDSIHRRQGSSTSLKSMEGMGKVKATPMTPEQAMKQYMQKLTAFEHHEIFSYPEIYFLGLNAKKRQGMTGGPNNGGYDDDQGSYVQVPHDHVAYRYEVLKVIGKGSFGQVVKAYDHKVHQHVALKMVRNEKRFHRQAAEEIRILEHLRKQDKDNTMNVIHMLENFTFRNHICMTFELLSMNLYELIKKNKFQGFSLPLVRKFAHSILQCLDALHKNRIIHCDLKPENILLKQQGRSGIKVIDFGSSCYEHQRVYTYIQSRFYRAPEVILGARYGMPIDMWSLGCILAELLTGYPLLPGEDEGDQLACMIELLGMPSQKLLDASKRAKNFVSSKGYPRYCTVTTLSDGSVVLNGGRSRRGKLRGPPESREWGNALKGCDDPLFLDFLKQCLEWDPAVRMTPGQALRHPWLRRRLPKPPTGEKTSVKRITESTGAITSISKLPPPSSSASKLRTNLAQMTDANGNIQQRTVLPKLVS
# [7] = biological target: T1, Dual specificity tyrosine-phosphorylation-regulated kinase 2 (Homo sapiens); settings: at 1 µM
# [8] = biological target: Glycogen synthase kinase-3 alpha (Homo sapiens) (UniProt P49840); settings: at 0.1 µM
# Chain of Glycogen synthase kinase-3 alpha (Homo sapiens) (P49840 2-483 limits assumed): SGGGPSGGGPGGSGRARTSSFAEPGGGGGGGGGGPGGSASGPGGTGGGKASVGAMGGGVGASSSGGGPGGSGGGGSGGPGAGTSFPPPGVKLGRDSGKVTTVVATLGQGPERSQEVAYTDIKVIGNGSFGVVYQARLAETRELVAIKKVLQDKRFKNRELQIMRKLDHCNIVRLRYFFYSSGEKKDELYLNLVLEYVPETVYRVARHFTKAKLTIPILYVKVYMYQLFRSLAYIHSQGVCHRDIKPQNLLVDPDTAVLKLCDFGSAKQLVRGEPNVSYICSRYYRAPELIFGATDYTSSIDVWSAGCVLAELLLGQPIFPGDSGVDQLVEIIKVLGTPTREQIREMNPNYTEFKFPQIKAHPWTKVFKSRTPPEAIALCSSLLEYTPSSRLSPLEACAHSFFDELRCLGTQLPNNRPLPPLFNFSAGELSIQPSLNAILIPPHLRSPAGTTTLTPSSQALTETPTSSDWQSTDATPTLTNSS
# [9] = biological target: Glycogen synthase kinase-3 alpha (Homo sapiens) (UniProt P49840); settings: at 1 µM
# [10] = biological target: Glycogen synthase kinase-3 beta (Homo sapiens) (UniProt P49841); settings: at 0.1 µM
# Chain of Glycogen synthase kinase-3 beta (Homo sapiens) (P49841 whole entry, looked up): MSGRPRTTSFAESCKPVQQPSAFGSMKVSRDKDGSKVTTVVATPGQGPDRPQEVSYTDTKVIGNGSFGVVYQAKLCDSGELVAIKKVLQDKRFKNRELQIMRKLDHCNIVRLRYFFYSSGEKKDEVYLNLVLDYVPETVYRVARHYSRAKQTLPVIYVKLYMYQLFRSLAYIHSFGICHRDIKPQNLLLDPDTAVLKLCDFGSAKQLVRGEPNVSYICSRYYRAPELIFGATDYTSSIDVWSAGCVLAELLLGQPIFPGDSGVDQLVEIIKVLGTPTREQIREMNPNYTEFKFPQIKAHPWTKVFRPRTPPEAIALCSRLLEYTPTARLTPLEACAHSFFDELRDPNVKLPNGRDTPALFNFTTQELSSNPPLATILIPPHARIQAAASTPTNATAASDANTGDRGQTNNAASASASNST
# [11] = biological target: Glycogen synthase kinase-3 beta (Homo sapiens) (UniProt P49841); settings: at 1 µM
# [12] = biological target: Homeodomain-interacting protein kinase 1 (Homo sapiens) (UniProt Q86Z02); settings: at 0.1 µM
# Chain of Homeodomain-interacting protein kinase 1 (Homo sapiens) (Q86Z02 whole entry, looked up): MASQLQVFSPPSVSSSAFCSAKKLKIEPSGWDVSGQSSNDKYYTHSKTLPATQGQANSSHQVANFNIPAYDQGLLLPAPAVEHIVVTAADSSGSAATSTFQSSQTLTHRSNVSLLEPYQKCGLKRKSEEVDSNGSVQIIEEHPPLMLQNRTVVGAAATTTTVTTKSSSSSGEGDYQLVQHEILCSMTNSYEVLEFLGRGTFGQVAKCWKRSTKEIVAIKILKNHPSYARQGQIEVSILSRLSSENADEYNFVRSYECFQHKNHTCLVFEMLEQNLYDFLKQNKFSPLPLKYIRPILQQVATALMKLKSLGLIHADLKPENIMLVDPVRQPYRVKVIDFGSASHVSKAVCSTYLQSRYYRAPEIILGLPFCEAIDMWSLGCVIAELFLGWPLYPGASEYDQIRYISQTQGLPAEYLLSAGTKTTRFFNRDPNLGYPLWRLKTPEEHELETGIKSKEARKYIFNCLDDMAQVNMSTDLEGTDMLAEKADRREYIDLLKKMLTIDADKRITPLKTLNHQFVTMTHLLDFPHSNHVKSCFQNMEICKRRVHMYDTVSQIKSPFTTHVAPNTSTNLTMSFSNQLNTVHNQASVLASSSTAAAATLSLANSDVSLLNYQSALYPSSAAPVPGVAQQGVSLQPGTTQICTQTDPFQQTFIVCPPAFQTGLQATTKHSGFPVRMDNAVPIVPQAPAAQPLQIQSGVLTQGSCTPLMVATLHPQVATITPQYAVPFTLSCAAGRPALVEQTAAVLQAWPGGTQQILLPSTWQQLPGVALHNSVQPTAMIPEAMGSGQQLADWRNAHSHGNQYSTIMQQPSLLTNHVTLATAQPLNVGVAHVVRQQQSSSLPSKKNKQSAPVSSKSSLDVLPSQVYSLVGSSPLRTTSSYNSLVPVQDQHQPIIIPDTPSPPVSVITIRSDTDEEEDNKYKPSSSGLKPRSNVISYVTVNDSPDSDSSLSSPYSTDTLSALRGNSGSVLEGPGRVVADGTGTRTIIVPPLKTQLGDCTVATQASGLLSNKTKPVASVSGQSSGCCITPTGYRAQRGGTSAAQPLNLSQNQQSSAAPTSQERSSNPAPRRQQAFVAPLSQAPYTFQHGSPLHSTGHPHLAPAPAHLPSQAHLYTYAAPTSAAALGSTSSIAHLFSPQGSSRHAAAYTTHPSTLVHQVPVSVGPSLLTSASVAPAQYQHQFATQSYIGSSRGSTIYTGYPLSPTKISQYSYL
# [13] = biological target: Homeodomain-interacting protein kinase 1 (Homo sapiens) (UniProt Q86Z02); settings: at 1 µM
# [14] = biological target: T2, Homeodomain-interacting protein kinase 4 (Homo sapiens) (UniProt Q8NE63); settings: at 0.1 µM
# T2 sequence (whole entry): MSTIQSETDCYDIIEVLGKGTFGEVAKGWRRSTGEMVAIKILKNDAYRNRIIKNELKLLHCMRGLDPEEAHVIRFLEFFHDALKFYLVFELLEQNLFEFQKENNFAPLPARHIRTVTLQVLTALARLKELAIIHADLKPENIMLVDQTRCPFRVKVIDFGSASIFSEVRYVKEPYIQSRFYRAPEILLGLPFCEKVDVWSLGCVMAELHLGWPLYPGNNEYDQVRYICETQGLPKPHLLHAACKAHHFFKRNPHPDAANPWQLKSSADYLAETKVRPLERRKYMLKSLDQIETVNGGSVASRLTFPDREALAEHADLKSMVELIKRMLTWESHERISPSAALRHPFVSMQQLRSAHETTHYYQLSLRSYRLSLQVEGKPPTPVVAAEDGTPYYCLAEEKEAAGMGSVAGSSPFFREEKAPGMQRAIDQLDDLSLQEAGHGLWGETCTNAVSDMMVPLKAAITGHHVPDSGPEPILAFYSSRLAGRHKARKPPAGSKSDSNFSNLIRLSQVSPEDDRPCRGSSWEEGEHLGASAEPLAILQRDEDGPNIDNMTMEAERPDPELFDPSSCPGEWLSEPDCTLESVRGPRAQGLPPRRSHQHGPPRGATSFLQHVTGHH
# [15] = biological target: T2, Homeodomain-interacting protein kinase 4 (Homo sapiens); settings: at 1 µM
# [16] = biological target: Mitogen-activated protein kinase 9 (Homo sapiens) (UniProt P45984); settings: at 0.1 µM
# Chain of Mitogen-activated protein kinase 9 (Homo sapiens) (P45984 whole entry, looked up): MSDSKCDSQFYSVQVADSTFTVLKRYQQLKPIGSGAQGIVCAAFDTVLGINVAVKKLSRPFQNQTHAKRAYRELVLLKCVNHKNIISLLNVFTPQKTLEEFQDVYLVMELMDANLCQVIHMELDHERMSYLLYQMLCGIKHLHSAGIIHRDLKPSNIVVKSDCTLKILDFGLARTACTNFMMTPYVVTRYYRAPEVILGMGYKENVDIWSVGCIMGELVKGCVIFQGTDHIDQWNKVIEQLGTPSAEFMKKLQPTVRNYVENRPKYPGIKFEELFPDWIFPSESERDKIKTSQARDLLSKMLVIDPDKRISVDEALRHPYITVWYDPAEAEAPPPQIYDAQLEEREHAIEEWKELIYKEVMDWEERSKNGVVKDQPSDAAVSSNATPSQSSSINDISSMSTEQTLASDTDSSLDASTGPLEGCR
# [17] = biological target: Mitogen-activated protein kinase 9 (Homo sapiens) (UniProt P45984); settings: at 1 µM
# [18] = biological target: Mitogen-activated protein kinase 1 (Homo sapiens) (UniProt P28482); settings: at 0.1 µM
# Chain of Mitogen-activated protein kinase 1 (Homo sapiens) (P28482 whole entry): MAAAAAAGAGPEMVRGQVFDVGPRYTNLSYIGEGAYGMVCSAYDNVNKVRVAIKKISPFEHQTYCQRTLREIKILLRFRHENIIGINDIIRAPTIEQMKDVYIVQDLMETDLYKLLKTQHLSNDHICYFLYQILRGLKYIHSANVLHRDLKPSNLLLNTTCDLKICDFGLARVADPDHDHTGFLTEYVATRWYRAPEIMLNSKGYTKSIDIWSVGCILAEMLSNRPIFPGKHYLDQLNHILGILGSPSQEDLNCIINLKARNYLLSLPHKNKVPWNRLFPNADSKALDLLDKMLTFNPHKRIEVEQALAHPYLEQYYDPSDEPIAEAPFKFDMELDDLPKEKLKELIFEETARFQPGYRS
# [19] = biological target: Mitogen-activated protein kinase 1 (Homo sapiens) (UniProt P28482); settings: at 1 µM
# [20] = biological target: Mitogen-activated protein kinase 3 (Homo sapiens) (UniProt P27361); settings: at 0.1 µM;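 note: each value is a mean inhibition figure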
# Chain of Mitogen-activated protein kinase 3 (Homo sapiens) (P27361 whole entry): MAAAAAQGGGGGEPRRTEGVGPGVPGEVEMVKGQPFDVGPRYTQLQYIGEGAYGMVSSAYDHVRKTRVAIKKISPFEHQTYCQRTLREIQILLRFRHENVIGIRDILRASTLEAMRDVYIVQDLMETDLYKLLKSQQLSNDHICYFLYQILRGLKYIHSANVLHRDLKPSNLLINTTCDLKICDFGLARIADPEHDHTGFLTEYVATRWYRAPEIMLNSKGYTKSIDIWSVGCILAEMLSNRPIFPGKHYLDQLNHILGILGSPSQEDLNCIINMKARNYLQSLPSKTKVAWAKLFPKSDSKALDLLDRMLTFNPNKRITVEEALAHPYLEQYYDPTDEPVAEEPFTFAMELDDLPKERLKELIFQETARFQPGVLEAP
# Chain of Dual specificity protein kinase CLK3 (Homo sapiens) (P49761 whole entry, looked up): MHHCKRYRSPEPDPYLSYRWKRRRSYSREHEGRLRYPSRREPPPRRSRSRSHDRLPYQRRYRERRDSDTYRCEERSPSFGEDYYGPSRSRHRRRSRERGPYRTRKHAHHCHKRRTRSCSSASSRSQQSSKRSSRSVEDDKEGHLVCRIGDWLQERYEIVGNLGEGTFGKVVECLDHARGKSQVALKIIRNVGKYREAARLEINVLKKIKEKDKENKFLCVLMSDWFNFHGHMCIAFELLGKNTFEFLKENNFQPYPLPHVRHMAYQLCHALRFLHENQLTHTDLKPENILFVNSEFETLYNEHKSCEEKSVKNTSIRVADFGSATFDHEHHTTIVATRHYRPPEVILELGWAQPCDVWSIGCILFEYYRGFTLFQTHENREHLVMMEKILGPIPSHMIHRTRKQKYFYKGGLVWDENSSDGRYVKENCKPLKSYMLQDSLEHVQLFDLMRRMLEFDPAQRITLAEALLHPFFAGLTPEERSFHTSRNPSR
Structure (SMILES),inhibition [1] [%],inhibition [2] [%],inhibition [3] [%],inhibition [4] [%],inhibition [5] [%],inhibition [6] [%],inhibition [7] [%],inhibition [8] [%],inhibition [9] [%],inhibition [10] [%],inhibition [11] [%],inhibition [12] [%],inhibition [13] [%],inhibition [14] [%],inhibition [15] [%],inhibition [16] [%],inhibition [17] [%],inhibition [18] [%],inhibition [19] [%],inhibition [20] [%]
CNC(=O)c1cccc(C#Cc2cncnc2Nc2ccc(OCc3cccc(F)c3)c(Cl)c2)c1,-0.52,-0.33,1.36,0.13,1,0.97,1.82,1.09,3.8,0.4,6.56,1.69,4.07,1.01,4.65,-2.46,1.25,1.53,0.6,2.46
CS(=O)(=O)CCNCc1ccc(-c2ccc3ncnc(Nc4ccc(OCc5ccccc5)c(C(F)(F)F)c4)c3c2)o1,0.19,2.36,4.91,-2.07,-0.6,3.17,0.91,3.36,3.82,3.13,3.51,-3.76,-0.23,-0.74,-1.78,2.51,0.92,4.58,5.24,3.56
CCn1c(-c2nonc2N)nc2c(C#CC(C)(C)O)nc(OC[C@H](N)c3ccccc3)cc21,0.92,1.72,2.24,0.98,2.57,3.62,4.79,36.8,73.6,30,71.2,-1.18,12.3,3.08,6.13,7.43,9.81,2.37,5.04,3.72
COc1ccc(-c2nn3ncccc3c2-c2ccnc(Nc3ccc4c(c3)OCCO4)n2)cc1,-0.46,-0.47,-2.81,-0.35,-3.65,0.08,-3.08,0.99,2.53,-0.07,5.33,-7.34,-0.07,0.08,-1.16,13,64.6,-0.01,0.95,3.56
COc1cccc(-n2ncc3c(N/N=C/c4ccc(F)cc4)ncnc32)c1,6.29,6.93,24.2,4.09,16.3,5.25,18.8,64,87.7,54.6,83,11.9,27.1,9.35,20.9,1.94,4.28,5.5,2.32,2.41
[O-][S+]1CCN(Cc2ccc(-c3ccc4ncnc(Nc5ccc(OCc6cccc(F)c6)c(Cl)c5)c4c3)o2)CC1,1.25,4.05,3.96,0.06,1.57,4.92,4.13,3.26,5.28,3.06,4.76,-2.75,1.62,0.28,0.6,3.35,1.33,7.21,6.45,5.68
CN1CCC(n2cnc(-c3ccc(F)cc3)c2-c2ccnc(Nc3ccccc3)n2)CC1,0.59,1.28,2.82,0.22,0.48,1.36,3.27,3.08,12.7,4.95,34.3,2.6,0.41,0.08,7.29,28,74.7,2.4,5.02,3.96
CNC(=O)c1cc(-c2ccc(F)cc2)cc(-c2ccc(S(=O)(=O)N3CCCC3)cc2)c1N,1.45,2.86,3.9,-1.54,-0.38,2.23,2.03,3.5,5.1,2.65,4.74,-2.69,-0.12,-0.78,0.3,1.82,2.81,4.15,4.03,2.42
COc1ccc2[nH]c3c4[nH]c5ccc(OC)cc5c4c4c(c3c2c1)C(=O)NC4=O,4.44,10.1,43.1,2.55,26.1,6.81,29,1.75,6.24,3.92,14.7,5.17,20.7,4.28,22.8,4.65,21.7,3.5,5.44,4.93
CCCN(CCS(C)(=O)=O)Cc1ccc(-c2ccc3ncnc(Nc4ccc(OCc5cccc(F)c5)c(Cl)c4)c3c2)o1,3.58,4.83,10.8,4.87,10.4,1.93,2.03,7.55,9.2,6.85,10.2,6.46,11.6,3.01,9.25,2.74,4.94,1.68,3.24,1.75
c1ccc(COc2ccc(Nc3ncnc4ccc(-c5ccco5)cc34)cc2)cc1,-0.29,-1.32,3.87,-0.39,0.34,0.31,-1.53,1.11,1.51,0.28,2.25,-3.03,-3.68,0.31,1.89,1.39,1.07,2.65,-3.36,0.95
CCn1c(-c2nonc2N)nc2cnc(Oc3cccc(NC(=O)c4ccc(N(C)C)cc4)c3)cc21,0.75,0.93,5.38,-0.45,4.48,1,2.79,8.94,46.6,6.2,41,-2.28,1.69,-1.11,3.8,2.94,3.41,1.18,3.77,1.53
COc1ccc(-c2cc3c(N)ncnc3o2)cc1,11.4,4.26,22.7,5.2,12,0.06,18.5,5.87,7.92,5.53,8,0,5.4,2.36,16.5,-0.62,-0.18,1,0.69,-1.53
